# In PubChem BioAssay (EPA / NIEHS):
# Results filed as inconclusive are left out. Calls of active or inactive are those of the source. How the source made its calls, unless noted: active means hit-call score of the fitted dose curve at least 0.9, where 1 is the maximum; inactive means score below 0.9.
# Legend:
# [1] = biological target: Estrogen-related receptor gamma (Homo sapiens) (UniProt P62508); assay: ATG_ERRg_TRANS: Attagene TRANS-FACTORIAL HepG2 Assay for human Estrogen-Related Receptor gamma (ERRg) (AID 2282977; active means hit-call score of the fitted dose curve at least 0.9, where 1 is the maximum;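 further: hits increase reporter signal over DMSO so potencies reflect activators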); conditions: HepG2 Attagene TRANS reporter, ERRg transactivation
# Method in brief: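 HepG2 cells transiently transfected with multiplexed GAL4-UAS reporter units and chimeric NR-Gal4 constructs were exposed to test chemicals for 24 h. Reporter mRNA was measured by RT-PCR, 6-FAM primer extension, HpaI digestion and capillary electrophoresis; gain-of-signal versus DMSO.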
# [2] = biological target: Glucocorticoid receptor (Homo sapiens) (UniProt P04150); assay: ATG_GR_TRANS: Attagene TRANS-FACTORIAL HepG2 Assay for human Glucocorticoid Receptor (GR) (AID 2282978; active means hit-call score of the fitted dose curve at least 0.9, where 1 is the maximum;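 further: activators score as hits since higher reporter transcript over DMSO is fitted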); conditions: HepG2 Attagene TRANS GR reporter, mRNA transcription
# Method in brief: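 Transiently transfected HepG2 cells express chimeric NR-GAL4 proteins acting on GAL4-UAS reporter units. Compounds are applied for 24 h. mRNA induction over DMSO is measured by capillary electrophoresis.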
# [3] = biological target: Bile acid receptor (Homo sapiens) (UniProt Q96RI1); assay: ATG_FXR_TRANS: Attagene TRANS-FACTORIAL HepG2 Assay for Farnesoid X Receptor (FXR) (AID 2282979; active means hit-call score of the fitted dose curve at least 0.9, where 1 is the maximum;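 further: hits raise reporter mRNA above DMSO so AC50 marks FXR activation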); conditions: HepG2 Attagene TRANS FXR-GAL4 reporter transcription
# Method in brief: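 HepG2 cells transiently transfected with reporter constructs in which a chimeric FXR-GAL4 protein drives a GAL4-UAS reporter; 24 h compound exposure. Reporter mRNA measured by RT-PCR, FAM labelling, HpaI digestion and capillary electrophoresis; gain-of-signal versus DMSO.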
# [4] = biological target: Oxysterols receptor LXR-alpha (Homo sapiens) (UniProt Q13133); assay: ATG_LXRa_TRANS: Attagene TRANS-FACTORIAL HepG2 Assay for human Liver X Receptor alpha (LXRa) (AID 2282980; active means hit-call score of the fitted dose curve at least 0.9, where 1 is the maximum); conditions: HepG2 Attagene TRANS reporter, LXRa transactivation
# Method in brief: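 HepG2 cells were transiently transfected with multiplexed reporter units driven by chimeric LXRa–GAL4 fusion proteins, then dosed for 24 h. Reporter mRNA was quantified by RT-PCR, fluorescent labelling and capillary electrophoresis; gain of signal fitted against DMSO baseline.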
# [5] = biological target: Hepatocyte nuclear factor 4-alpha (Homo sapiens) (UniProt P41235); assay: ATG_HNF4a_TRANS: Attagene TRANS-FACTORIAL HepG2 Assay for human Hepatocyte Nuclear Factor 4 alpha (HNF4a) (AID 2282982; active means hit-call score of the fitted dose curve at least 0.9, where 1 is the maximum); conditions: HepG2 HNF4a transactivation reporter, mRNA readout
# Method in brief: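 HepG2 cells transiently transfected with multiplexed GAL4-UAS reporter units responsive to chimeric NR-GAL4 proteins; compound exposure 24 h. Reporter mRNA quantified by RT-PCR, 6-FAM labelling, HpaI digestion and capillary electrophoresis; gain of signal versus DMSO baseline.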
# [6] = ATG_M_06_TRANS: Attagene TRANS-FACTORIAL HepG2 Assay for M06 Transcription Factor (Internal Marker) (AID 2282983; active means hit-call score of the fitted dose curve at least 0.9, where 1 is the maximum); conditions: HepG2 Attagene TRANS M06 internal marker reporter
# Method in brief: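 HepG2 cells transiently transfected with multiplexed GAL4-UAS reporter transcription units; after 24 h compound exposure, reporter mRNA measured by RT-PCR, FAM-labelled primer extension, HpaI digestion and capillary electrophoresis. Gain-of-signal fitted versus DMSO baseline; background control readout.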
# [7] = biological target: Nuclear receptor subfamily 4 group A member 2 (Homo sapiens) (UniProt P43354); assay: ATG_NURR1_TRANS: Attagene TRANS-FACTORIAL HepG2 Assay for human Nuclear Receptor Related Protein 1 (NURR1) (AID 2282985; active means hit-call score of the fitted dose curve at least 0.9, where 1 is the maximum); conditions: HepG2 Attagene TRANS reporter, mRNA readout
# Method in brief: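 HepG2 cells transiently transfected with GAL4-UAS reporter units and chimeric NR-Gal4 constructs; chemical exposure 24 h. Reporter mRNA quantified by RT-PCR, fluorescent labelling and capillary electrophoresis; gain of signal fitted relative to DMSO baseline.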
# [8] = biological target: Nuclear respiratory factor 1 (Homo sapiens) (UniProt Q16656); assay: ATG_NRF1_CIS: Attagene CIS-FACTORIAL HepG2 Assay for human Nuclear Respiratory Factor 1 (NRF1) Orphan Gene (AID 2282987); conditions: HepG2 NRF1 cis-element reporter, Attagene multiplex; actives raise or lower the signal
# Method in brief: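 Reporter mRNA induction or loss in HepG2 cells after 24 h dosing; cis-regulated reporter constructs report endogenous transcription-factor activity. Quantified by RT-PCR/capillary electrophoresis fluorescence, DMSO-referenced.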
# [9] = ATG_NFI_CIS: Attagene CIS-FACTORIAL HepG2 Assay for human Nuclear Factor I (NFI) (AID 2282989); conditions: HepG2 cis-regulatory reporter, NFI response element transcription; actives raise or lower the signal
# Method in brief: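 Reporter transcripts were measured by RT-PCR with fluorescent primer extension and capillary electrophoresis 24 h post-treatment. HepG2 cells carried transiently transfected cis-regulated reporter constructs reporting endogenous factor activity; gain or loss fitted against DMSO baseline.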
# [10] = biological target: Myc proto-oncogene protein (Homo sapiens) (UniProt P01106); assay: ATG_Myc_CIS: Attagene CIS-FACTORIAL HepG2 Assay for human Myelocytomatosis (Myc) Proto-Oncogene Transcription Factor (AID 2282990); conditions: HepG2, Attagene cis-reporter transcription factor activity; actives raise or lower the signal
# Method in brief: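 Multiplexed cis-reporter transcription in HepG2 cells after 24 h chemical treatment. Reporter mRNA measured by RT-PCR and capillary electrophoresis fluorescence; activity fitted bidirectionally against DMSO control.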
# [11] = ATG_NF_kB_CIS: Attagene CIS-FACTORIAL HepG2 Assay for human Nuclear Factor Kappa B (NF-kB) (AID 2282991); conditions: HepG2 Attagene cis-factorial NF-kB reporter mRNA; actives raise or lower the signal
# Method in brief: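 DMSO served as negative control and baseline for bidirectional curve fitting. Transiently transfected HepG2 cells were dosed for 24 h, then reporter transcripts were measured by RT-PCR with capillary electrophoresis detection.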
# [12] = ATG_NRF2_ARE_CIS: Attagene CIS-FACTORIAL HepG2 Assay for human Nuclear Factor Erythroid 2 Related Factor 2 (NFR2) response to Antioxidant Response Elements (ARE) (AID 2282992); conditions: HepG2 Attagene ARE/NRF2 reporter, transcription factor activity; actives raise or lower the signal
# Method in brief: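 Multiplexed reporter mRNA profiling in HepG2 after a 24 h chemical exposure. Curves fitted in both directions relative to DMSO negative control.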
# [13] = ATG_Oct_MLP_CIS: Attagene CIS-FACTORIAL HepG2 Assay for human Octamer-Binding Transcription Factor (Oct) (AID 2282993); conditions: HepG2 Attagene cis-factorial Oct reporter, mRNA; actives raise or lower the signal
# Method in brief: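 Readout is reporter transcript level from RT-PCR with fluorescent primer extension and capillary electrophoresis, fitted in both directions against DMSO. Transfected HepG2 reporter units report endogenous factor activity after 24 h dosing.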
# [14] = biological target: Cellular tumor antigen p53 (Homo sapiens) (UniProt P04637); assay: ATG_p53_CIS: Attagene CIS-FACTORIAL HepG2 Assay for human p53 Transcription Factor (AID 2282994); conditions: HepG2 p53 cis-element reporter, Attagene mRNA; actives raise or lower the signal
# Method in brief: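 Multiplexed reporter mRNA assay in human HepG2 liver cells; cis-regulated units report endogenous factor activity. Values come from bidirectional curve fitting against DMSO negative control after 24 h treatment.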
# [15] = BSK_3C_TissueFactor: BioMAP Diversity Plus: 3C Assay for Tissue Factor Biomarker Activity (AID 2282997); conditions: BioMAP 3C HUVEC, tissue factor biomarker readout; actives raise or lower the signal
# Method in brief: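 Primary human umbilical vein endothelial cells in the 3C system were exposed to test chemical for 24 h, then Tissue Factor measured by ELISA. Activity was fitted bidirectionally against DMSO as negative control and baseline.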
# [16] = BSK_3C_uPAR: BioMAP Diversity Plus: 3C Assay for Urokinase-type plasminogen activator receptor (uPAR) Biomarker Activity (AID 2282998); conditions: BioMAP 3C HUVEC, uPAR biomarker ELISA; actives raise or lower the signal
# Method in brief: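 Cell-surface uPAR on HUVEC (3C system) read by ELISA at 24 h post-treatment, with DMSO as baseline and fitting in both directions. Parallel cultures stained with SRB to flag overt cytotoxicity.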
# [17] = BSK_3C_VCAM1: BioMAP Diversity Plus: 3C Assay for Vascular cell adhesion molecule 1 (VCAM1) Biomarker Activity (AID 2282999); conditions: BioMAP 3C HUVEC, VCAM1 ELISA, cytokine-stimulated; actives raise or lower the signal
# Method in brief: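 Human umbilical vein endothelial cells were dosed with compound for 24 h, after which cell-surface VCAM-1 was quantified by ELISA. Bidirectional curve fitting used DMSO as negative control and activity baseline.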
# [18] = biological target: Oxysterols receptor LXR-beta (Homo sapiens) (UniProt P55055); assay: ATG_LXRb_TRANS: Attagene TRANS-FACTORIAL HepG2 Assay for human Liver X Receptor beta (LXRb) (AID 2282981; active means hit-call score of the fitted dose curve at least 0.9, where 1 is the maximum); conditions: HepG2 Attagene TRANS GAL4-LXRb reporter, mRNA
# Method in brief: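 HepG2 cells transiently transfected with multiple reporter transcription units carrying chimeric NR-Gal4 proteins acting on GAL4-UAS reporters; compound exposure 24 h. Reporter mRNA quantified by RT-PCR, 6-FAM labelling, HpaI digestion and capillary electrophoresis; gain of signal versus DMSO.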
# [19] = biological target: Transcriptional activator Myb (Homo sapiens) (UniProt P10242); assay: ATG_Myb_CIS: Attagene CIS-FACTORIAL HepG2 Assay for human Myeloblastosis (Myb) Proto-Oncogene Transcription Factor (AID 2282986); conditions: HepG2 Attagene CIS-FACTORIAL Myb reporter transcription; actives raise or lower the signal
# Method in brief: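 Using HepG2 liver cells bearing transiently transfected cis-promoter reporter constructs, the assay measures induction or loss of reporter mRNA after 24 hours of dosing. Detection used fluorescently labeled RT-PCR products separated by capillary electrophoresis.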
# [20] = ATG_M_32_TRANS: Attagene TRANS-FACTORIAL HepG2 Assay for M32 Transcription Factor (Internal Marker) (AID 2282984; active means hit-call score of the fitted dose curve at least 0.9, where 1 is the maximum); conditions: HepG2 Attagene TRANS M32 internal marker reporter
# Method in brief: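 HepG2 cells transiently transfected with multiple GAL4-UAS reporter transcription units, dosed for 24 hours; reporter mRNA quantified by RT-PCR, 6-FAM primer extension, HpaI digestion and capillary electrophoresis. Gain-of-signal fitted versus DMSO baseline; internal background-control marker.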
# Sequence of Glucocorticoid receptor (Homo sapiens) (P04150 whole entry, looked up, the tested form may be a part): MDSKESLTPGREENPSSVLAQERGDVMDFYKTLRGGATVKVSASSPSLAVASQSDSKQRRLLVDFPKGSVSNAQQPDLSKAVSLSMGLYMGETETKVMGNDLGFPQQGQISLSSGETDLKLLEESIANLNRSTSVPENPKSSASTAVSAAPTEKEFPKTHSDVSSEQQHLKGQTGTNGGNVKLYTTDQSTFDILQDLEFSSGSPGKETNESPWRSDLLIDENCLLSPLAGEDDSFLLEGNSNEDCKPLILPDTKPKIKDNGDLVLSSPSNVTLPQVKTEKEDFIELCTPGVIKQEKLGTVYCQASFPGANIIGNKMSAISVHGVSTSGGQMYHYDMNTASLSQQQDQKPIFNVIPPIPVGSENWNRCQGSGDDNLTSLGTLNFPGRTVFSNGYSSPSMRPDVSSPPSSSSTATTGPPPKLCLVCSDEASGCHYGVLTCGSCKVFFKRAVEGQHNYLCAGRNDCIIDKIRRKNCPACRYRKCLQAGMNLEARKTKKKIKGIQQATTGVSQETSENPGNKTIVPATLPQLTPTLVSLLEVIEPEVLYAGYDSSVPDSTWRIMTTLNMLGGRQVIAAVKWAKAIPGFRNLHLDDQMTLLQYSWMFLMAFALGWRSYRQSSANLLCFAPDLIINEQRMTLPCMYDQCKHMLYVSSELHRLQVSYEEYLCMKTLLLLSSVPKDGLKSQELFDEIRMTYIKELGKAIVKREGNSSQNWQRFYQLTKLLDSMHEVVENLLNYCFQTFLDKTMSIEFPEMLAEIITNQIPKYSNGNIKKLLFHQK
# Sequence of Cellular tumor antigen p53 (Homo sapiens) (P04637 whole entry, looked up): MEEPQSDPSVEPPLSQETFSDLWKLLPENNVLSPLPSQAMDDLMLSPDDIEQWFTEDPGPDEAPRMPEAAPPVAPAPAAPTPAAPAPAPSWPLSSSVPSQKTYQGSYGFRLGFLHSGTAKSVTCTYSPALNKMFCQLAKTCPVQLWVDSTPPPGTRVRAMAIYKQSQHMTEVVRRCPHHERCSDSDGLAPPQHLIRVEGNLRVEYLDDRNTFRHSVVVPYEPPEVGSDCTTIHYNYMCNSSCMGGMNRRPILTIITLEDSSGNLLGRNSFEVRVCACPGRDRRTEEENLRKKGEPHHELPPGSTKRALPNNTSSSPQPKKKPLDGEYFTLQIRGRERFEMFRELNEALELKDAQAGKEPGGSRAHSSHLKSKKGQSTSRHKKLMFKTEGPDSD
# Sequence of Nuclear respiratory factor 1 (Homo sapiens) (Q16656 whole entry, looked up): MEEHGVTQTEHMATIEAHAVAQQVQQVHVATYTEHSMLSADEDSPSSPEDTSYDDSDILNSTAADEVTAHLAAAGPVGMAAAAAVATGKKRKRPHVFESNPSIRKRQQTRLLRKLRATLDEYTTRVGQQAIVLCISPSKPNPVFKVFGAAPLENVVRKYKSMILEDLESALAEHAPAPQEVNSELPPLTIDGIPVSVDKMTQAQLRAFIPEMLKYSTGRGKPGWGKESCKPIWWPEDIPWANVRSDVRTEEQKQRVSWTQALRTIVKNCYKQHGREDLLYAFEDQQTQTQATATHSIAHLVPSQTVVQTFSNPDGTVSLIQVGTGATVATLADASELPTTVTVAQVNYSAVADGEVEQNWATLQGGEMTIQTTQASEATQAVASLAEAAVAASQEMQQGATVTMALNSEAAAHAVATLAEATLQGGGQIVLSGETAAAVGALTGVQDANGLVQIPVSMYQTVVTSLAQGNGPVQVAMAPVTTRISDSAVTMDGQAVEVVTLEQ
# Sequence of Hepatocyte nuclear factor 4-alpha (Homo sapiens) (P41235 whole entry, looked up, the tested form may be a part): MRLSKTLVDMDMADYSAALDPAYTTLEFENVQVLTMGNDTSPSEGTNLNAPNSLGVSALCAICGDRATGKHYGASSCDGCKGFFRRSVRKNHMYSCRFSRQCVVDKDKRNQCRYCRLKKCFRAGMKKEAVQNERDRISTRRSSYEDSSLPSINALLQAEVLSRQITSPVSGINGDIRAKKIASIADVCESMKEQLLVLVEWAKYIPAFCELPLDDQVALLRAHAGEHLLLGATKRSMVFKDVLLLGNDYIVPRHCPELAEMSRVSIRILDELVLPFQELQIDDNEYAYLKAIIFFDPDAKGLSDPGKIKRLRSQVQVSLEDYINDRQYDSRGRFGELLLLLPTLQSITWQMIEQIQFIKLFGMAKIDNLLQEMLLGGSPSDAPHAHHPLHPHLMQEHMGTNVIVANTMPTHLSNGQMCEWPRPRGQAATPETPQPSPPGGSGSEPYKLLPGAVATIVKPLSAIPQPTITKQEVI
# Sequence of Myc proto-oncogene protein (Homo sapiens) (P01106 whole entry, looked up): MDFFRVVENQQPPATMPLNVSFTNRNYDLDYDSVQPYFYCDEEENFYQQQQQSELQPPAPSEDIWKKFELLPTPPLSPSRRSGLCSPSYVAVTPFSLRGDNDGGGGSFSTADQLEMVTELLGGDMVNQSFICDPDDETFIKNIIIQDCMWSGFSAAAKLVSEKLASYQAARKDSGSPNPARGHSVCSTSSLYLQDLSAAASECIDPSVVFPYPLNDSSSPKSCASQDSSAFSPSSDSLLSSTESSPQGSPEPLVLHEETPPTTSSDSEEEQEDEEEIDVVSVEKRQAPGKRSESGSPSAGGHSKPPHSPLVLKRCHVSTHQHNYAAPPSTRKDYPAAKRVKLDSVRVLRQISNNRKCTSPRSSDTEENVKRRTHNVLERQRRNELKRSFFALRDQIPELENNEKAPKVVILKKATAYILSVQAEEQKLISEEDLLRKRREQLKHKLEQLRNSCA
# Sequence of Nuclear receptor subfamily 4 group A member 2 (Homo sapiens) (P43354 whole entry, looked up, the tested form may be a part): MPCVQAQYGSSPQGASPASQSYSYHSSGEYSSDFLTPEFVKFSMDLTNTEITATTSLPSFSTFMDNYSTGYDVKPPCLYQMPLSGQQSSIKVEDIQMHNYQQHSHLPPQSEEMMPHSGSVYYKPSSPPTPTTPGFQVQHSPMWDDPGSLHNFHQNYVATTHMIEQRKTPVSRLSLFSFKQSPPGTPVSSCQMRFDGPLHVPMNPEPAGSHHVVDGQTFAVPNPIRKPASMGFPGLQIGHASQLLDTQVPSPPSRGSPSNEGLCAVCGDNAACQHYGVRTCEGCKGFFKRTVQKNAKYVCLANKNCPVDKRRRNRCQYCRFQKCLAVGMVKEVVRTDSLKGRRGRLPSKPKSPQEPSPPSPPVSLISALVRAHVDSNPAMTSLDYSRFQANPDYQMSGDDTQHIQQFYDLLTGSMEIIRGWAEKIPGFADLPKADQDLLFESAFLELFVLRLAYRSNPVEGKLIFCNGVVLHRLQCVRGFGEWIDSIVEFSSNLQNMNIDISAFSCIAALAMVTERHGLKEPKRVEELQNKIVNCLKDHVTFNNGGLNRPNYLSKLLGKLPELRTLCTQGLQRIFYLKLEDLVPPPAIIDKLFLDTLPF
# Sequence of Oxysterols receptor LXR-beta (Homo sapiens) (P55055 whole entry, looked up, the tested form may be a part): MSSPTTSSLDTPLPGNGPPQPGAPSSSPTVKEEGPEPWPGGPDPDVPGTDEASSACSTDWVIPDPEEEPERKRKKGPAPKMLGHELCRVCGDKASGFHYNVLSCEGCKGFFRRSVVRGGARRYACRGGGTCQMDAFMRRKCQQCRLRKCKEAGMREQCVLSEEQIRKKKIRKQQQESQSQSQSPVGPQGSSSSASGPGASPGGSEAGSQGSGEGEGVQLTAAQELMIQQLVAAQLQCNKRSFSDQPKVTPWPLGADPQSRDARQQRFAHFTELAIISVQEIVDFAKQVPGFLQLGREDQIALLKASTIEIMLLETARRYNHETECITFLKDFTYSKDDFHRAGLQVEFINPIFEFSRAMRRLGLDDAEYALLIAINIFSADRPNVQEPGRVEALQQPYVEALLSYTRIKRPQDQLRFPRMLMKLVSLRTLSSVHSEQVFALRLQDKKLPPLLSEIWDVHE
# Sequence of Oxysterols receptor LXR-alpha (Homo sapiens) (Q13133 whole entry, looked up, the tested form may be a part): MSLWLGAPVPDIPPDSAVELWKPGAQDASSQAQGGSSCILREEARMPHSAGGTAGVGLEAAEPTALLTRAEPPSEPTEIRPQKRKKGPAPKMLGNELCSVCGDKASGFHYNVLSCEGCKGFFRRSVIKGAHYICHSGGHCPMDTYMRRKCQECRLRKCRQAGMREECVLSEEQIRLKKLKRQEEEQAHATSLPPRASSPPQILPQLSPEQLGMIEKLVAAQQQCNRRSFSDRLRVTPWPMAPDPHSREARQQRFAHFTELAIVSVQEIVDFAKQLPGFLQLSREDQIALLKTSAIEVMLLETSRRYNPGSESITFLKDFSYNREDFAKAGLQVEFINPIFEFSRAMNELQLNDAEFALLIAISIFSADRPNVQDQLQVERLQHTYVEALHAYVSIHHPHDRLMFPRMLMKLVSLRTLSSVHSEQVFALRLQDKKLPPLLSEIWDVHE
# Sequence of Estrogen-related receptor gamma (Homo sapiens) (P62508 whole entry, looked up, the tested form may be a part): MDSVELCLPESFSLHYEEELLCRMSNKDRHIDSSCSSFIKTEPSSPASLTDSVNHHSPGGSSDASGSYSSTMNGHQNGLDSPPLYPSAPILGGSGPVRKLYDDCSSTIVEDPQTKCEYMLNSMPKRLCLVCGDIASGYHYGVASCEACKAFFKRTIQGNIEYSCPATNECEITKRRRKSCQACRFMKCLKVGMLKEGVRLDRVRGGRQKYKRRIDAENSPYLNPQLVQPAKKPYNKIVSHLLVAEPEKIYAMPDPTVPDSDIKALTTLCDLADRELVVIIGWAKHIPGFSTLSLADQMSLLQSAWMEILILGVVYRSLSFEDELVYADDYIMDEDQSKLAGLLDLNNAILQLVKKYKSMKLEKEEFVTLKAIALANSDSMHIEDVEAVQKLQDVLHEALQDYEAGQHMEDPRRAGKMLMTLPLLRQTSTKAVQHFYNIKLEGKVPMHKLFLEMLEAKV
structure (smiles),measurement,setting,value
O=C(Cl)c1c(Cl)c(Cl)c(C(=O)Cl)c(Cl)c1Cl,outcome,[1],inactive
same,outcome,[2],inactive
same,outcome,[3],inactive
same,outcome,[4],inactive
same,outcome,[5],inactive
same,outcome,[6],inactive
same,outcome,[7],inactive
same,outcome,[8],inactive
same,outcome,[9],inactive
same,outcome,[10],inactive
same,outcome,[11],inactive
same,outcome,[12],inactive
same,outcome,[13],inactive
same,outcome,[14],inactive
same,outcome,[15],inactive
same,outcome,[16],inactive
same,outcome,[17],inactive
C=CC(=O)OCCCCCCOC(=O)C=C,outcome,[1],inactive
same,outcome,[4],inactive
same,outcome,[18],inactive
same,outcome,[5],inactive
same,outcome,[6],inactive
same,outcome,[7],inactive
same,outcome,[19],inactive
same,outcome,[8],inactive
same,outcome,[9],inactive
same,outcome,[10],inactive
same,AC50,[12],6.61 µM (active)
same,AC50,[13],26.2 µM (active)
same,AC50,[14],174 µM (active)
same,AC50,[15],3.97 µM (active)
same,AC50,[16],20 µM (active)
same,AC50,[17],10.4 µM (active)
C=CCCCCCCCCC=O,outcome,[1],inactive
same,outcome,[4],inactive
same,outcome,[5],inactive
same,outcome,[6],inactive
same,outcome,[20],inactive
same,outcome,[7],inactive
same,outcome,[19],inactive
same,outcome,[8],inactive
same,outcome,[9],inactive
same,outcome,[10],inactive
same,outcome,[11],inactive
same,outcome,[12],inactive
same,outcome,[13],inactive
same,outcome,[14],inactive
same,outcome,[15],inactive
same,outcome,[16],inactive
same,outcome,[17],inactive
Cc1c[nH]c(=O)[nH]c1=O,outcome,[2],inactive
same,outcome,[3],inactive
same,outcome,[18],inactive
same,outcome,[5],inactive
same,outcome,[6],inactive
same,outcome,[8],inactive
same,outcome,[9],inactive
same,outcome,[10],inactive
same,outcome,[11],inactive
same,outcome,[12],inactive
same,outcome,[13],inactive
same,outcome,[14],inactive
CCOc1ccc(NC(N)=O)cc1,outcome,[2],inactive
same,outcome,[3],inactive
same,outcome,[4],inactive
same,outcome,[18],inactive
same,outcome,[5],inactive
same,outcome,[6],inactive
same,outcome,[7],inactive
same,outcome,[8],inactive
same,outcome,[9],inactive
same,outcome,[10],inactive
same,outcome,[11],inactive
same,outcome,[12],inactive
same,outcome,[13],inactive
CC(C)(C)C1CCC(=O)CC1,outcome,[2],inactive
same,outcome,[3],inactive
same,outcome,[4],inactive
same,outcome,[18],inactive
same,outcome,[19],inactive
same,outcome,[8],inactive
same,outcome,[9],inactive
same,outcome,[10],inactive
same,outcome,[11],inactive
same,outcome,[12],inactive
same,AC50,[13],145 µM (active)
same,outcome,[14],inactive
CCCCC(CC)COS(=O)(=O)O (stereo not given),outcome,[1],inactive
same,outcome,[3],inactive
same,outcome,[5],inactive
same,outcome,[6],inactive
same,outcome,[20],inactive
same,outcome,[8],inactive
same,outcome,[9],inactive
same,outcome,[10],inactive
same,outcome,[11],inactive
same,outcome,[12],inactive
same,outcome,[13],inactive
N=C1C=CC(=C(c2ccc(N)cc2)c2ccc(N)cc2)C=C1,outcome,[1],inactive
same,AC50,[5],129 µM (active)
same,outcome,[6],inactive
same,outcome,[20],inactive
same,outcome,[7],inactive
same,AC50,[19],24.9 µM (active)
same,AC50,[8],100 µM (active)
same,outcome,[9],inactive
same,outcome,[10],inactive
same,AC50,[11],41.1 µM (active)
same,AC50,[12],9.02 µM (active)
same,outcome,[13],inactive
same,AC50,[14],33.4 µM (active)
CCCCCOC(=O)CCCCC,outcome,[1],inactive
same,outcome,[4],inactive
same,outcome,[8],inactive
same,outcome,[9],inactive
same,outcome,[10],inactive
same,outcome,[11],inactive
same,outcome,[12],inactive
same,outcome,[13],inactive
same,outcome,[14],inactive
CCC(C)c1ccccc1 (stereo not given),outcome,[2],inactive
same,outcome,[3],inactive
same,outcome,[4],inactive
same,outcome,[18],inactive
same,outcome,[5],inactive
same,outcome,[6],inactive
same,outcome,[20],inactive
same,outcome,[19],inactive
same,outcome,[8],inactive
same,outcome,[9],inactive
same,outcome,[10],inactive
same,outcome,[11],inactive
same,outcome,[12],inactive
same,outcome,[13],inactive
same,outcome,[14],inactive
